Measured values taken from PubChem BioAssay.
Active and inactive are the calls of the source.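 Rule for the calls: active = inhibition above the hit cutoff set in the earlier primary screen (cut at about 27% in these data); inactive = the rest.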

target: Protein phosphatase methylesterase 1 (Homo sapiens) (UniProt Q9Y570); assay: PME-1 inhibitor activity retest, confirmation, biochemical, fluorescence polarization, FP-Rh probe, triplicate (AID 2171); settings: recombinant PME-1, FP-Rh probe fluorescence polarization; at 5.9 µM; hits give high values;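 note: 0% = enzyme with DMSO and 100% = wells lacking PME-1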
Sequence (Q9Y570 whole entry, looked up): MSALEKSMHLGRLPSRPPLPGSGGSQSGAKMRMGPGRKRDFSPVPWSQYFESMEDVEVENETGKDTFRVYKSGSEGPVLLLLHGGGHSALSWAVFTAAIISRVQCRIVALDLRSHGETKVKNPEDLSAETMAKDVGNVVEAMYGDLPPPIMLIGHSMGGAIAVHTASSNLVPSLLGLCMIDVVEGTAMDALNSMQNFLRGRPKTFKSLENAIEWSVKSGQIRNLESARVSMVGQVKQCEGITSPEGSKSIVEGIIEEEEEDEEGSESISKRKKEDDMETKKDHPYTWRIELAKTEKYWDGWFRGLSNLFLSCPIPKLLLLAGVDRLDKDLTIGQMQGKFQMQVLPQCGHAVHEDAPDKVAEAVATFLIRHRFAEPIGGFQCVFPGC

| Structure (SMILES) | inhibition |
| --- | --- |
| N#CC1=C(N)C(C#N)(C#N)C(c2cccnc2)C2CC(c3ccccc3)CC=C12 (stereo not given) | 83.5% (active) |
| N#Cc1ccc(Nc2nc(-c3ccc(O)cc3O)cs2)cc1C(F)(F)F | 51.9% (active) |
| C/C(=C\c1ccc2c(c1)OCO2)C1Nc2cccc3cccc(c23)N1 | 28.5% (active) |
| COc1ccc(/C=N/NC(=O)c2cc3c(OC)ccc(OC)c3[nH]2)cc1O | 37.8% (active) |
| O=C(NC(C(=O)N/N=C/c1cc([N+](=O)[O-])ccc1O)c1n[nH]c(=O)c2ccccc12)c1ccccc1 (stereo not given) | 58.3% (active) |
| Nc1ccc2nc3c(=O)n(CCc4ccccc4)c(=O)[nH]c3nc2c1 | 51.2% (active) |
| CCc1cccc2c(C(=O)COC(=O)c3ccc([N+](=O)[O-])s3)c[nH]c12 | 24.6% (inactive) |
| CCc1nnc(NC(=O)CSc2nc(C)c3c(c2C#N)CCCC3)s1 | 13.9% (inactive) |
| Cc1ccc(N=Nc2c(N)n(-c3ccccc3)[nH]c2=O)cc1 | 33.1% (active) |
| COc1ccc(Nc2nc(NN)nc(C)c2[N+](=O)[O-])cc1 | 17.7% (inactive) |
| COc1cccc(Oc2ccc(S(=O)(=O)N3CCCC3)cc2[N+](=O)[O-])c1 | 21.4% (inactive) |
| Cn1c(=O)cc2c3c(c(N4CCCCC4)ccc31)C(=O)c1ccccc1-2 | 24.1% (inactive) |
| Nc1ccc(O)c2c1C(=O)c1ccccc1C2=O | 46.5% (active) |
| Oc1nc(Nc2cccc(Cl)c2)sc1/C=C1\C=Nc2ccccc21 | 26.6% (active) |
| Oc1ccc(Br)cc1-c1nc2cnccn2c1NC1CCCC1 | 21.4% (inactive) |
